Results filed as inconclusive are left out. Activity calls are given as the source filed them. Rule for the calls: active = hit-call score of the fitted dose curve at least 0.9, where 1 is the maximum; inconclusive = response in the unintended direction; inactive = score below 0.9.

Assay [1] can be described thus: TOX21_p53_BLA_p2_viability: Viability Assessment in the Tox21 HCT-116 p53 Agonism Beta-lactamase Assay, Phase 2 (AID 2283591).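 Note: actives lower the ATP signal meaning cytotoxicity.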 In short, it runs like this: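 HCT116 p53-bla cells, 4000/well, dosed after 5 h plating (217-fold dilution of DMSO stocks) and incubated 16 h at 37C. Viability taken as cellular ATP by CellTiter-Glo luminescence after 30 min RT; signal loss marks cytotoxicity.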

Assay [2] has as its target Cellular tumor antigen p53 (Homo sapiens) (UniProt P04637). The assay is described as follows: TOX21_p53_BLA_p2_ratio: Tox21 HCT-116 p53 Agonism Beta-lactamase Assay, Ratio, Phase 2 (AID 2283592). In a few lines:
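Readout: blue/green (460/530 nm) FRET emission ratio after 2 h CCF4-AM loading at room temperature, excitation 405 nm. HCT116 p53 bla cells, 16 h compound exposure at 37C, 5% CO2; agonist direction fitted against DMSO baseline.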

A short description of assay [3]: TOX21_p53_BLA_p3_viability: Viability Assessment in the Tox21 HCT-116 p53 Agonism Beta-lactamase Assay, Phase 3 (AID 2283593).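 Note: cells exposed to compound for 16 h before reading.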 In short, it runs like this: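 HCT116 cells, 4000/well, dosed 5 h after plating by pin transfer (217-fold dilution from DMSO stock) and incubated 16 h at 37C, 5% CO2. Viability read as ATP luminescence with CellTiter-Glo after 30 min at room temperature.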

The nature of assay [4]: TOX21_p53_BLA_p4_viability: Viability Assessment in the Tox21 HCT-116 p53 Agonism Beta-lactamase Assay, Phase 4 (AID 2283597).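 Note: hits lower the luminescence signal meaning cytotoxicity.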 In short, it runs like this: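 ATP content by CellTiter-Glo luminescence, 30 min RT, read after the beta-lactamase ratio step. Cells: HCT116, 4000/well, compound added after 5 h, exposure 16 h at 37C. Signal loss = reduced viability.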
Assay [5] addresses Cellular tumor antigen p53 (Homo sapiens) (UniProt P04637). Briefly: TOX21_p53_BLA_p5_ratio: Tox21 HCT-116 p53 Agonism Beta-lactamase Assay, Ratio, Phase 5 (AID 2283599). In a few lines: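 HCT-116 p53-bla cells (4000/well) plated 5 h, dosed with compound (217-fold DMSO dilution) for 16 h at 37 C; CCF4-AM substrate 2 h at room temperature. Activity is the 460/530 nm emission ratio (405 nm excitation), fitted in gain-of-signal direction versus DMSO.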

Assay [6] can be described thus: TOX21_p53_BLA_p5_viability: Viability Assessment in the Tox21 HCT-116 p53 Agonism Beta-lactamase Assay, Phase 5 (AID 2283600). In short, it runs like this:
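ATP luminescence (CellTiter-Glo, 30 min, RT) served as the viability read-out, with loss of signal indicating cytotoxicity. Compounds in DMSO were pinned at a 217-fold dilution onto 4000 cells/well and incubated 16 h, 37C.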

The target of assay [7] is Cellular tumor antigen p53 (Homo sapiens) (UniProt P04637). Briefly: TOX21_p53_BLA_p4_ratio: Tox21 HCT-116 p53 Agonism Beta-lactamase Assay, Ratio, Phase 4 (AID 2283601). In a few lines: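 HCT-116 p53 beta-lactamase reporter cells (4000/well) preincubated 5 h, then compound (217-fold dilution of DMSO stock) for 16 h at 37C. CCF4-AM substrate added 2 h at room temperature; 460/530 nm emission ratio fitted upward versus DMSO.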
Chain of Cellular tumor antigen p53 (Homo sapiens) (P04637 whole entry, looked up): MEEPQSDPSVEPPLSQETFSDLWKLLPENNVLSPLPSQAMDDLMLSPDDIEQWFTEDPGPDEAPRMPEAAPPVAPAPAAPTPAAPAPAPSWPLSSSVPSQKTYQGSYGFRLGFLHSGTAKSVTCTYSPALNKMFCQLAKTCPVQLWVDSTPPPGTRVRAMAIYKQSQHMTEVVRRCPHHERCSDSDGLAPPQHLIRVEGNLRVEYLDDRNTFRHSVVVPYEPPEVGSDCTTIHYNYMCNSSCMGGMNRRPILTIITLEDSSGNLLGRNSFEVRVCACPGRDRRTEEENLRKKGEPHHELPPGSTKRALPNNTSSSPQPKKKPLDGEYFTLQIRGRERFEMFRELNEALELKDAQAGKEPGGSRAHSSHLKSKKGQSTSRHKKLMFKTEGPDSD

Assay [8] shares this target. Briefly: TOX21_p53_BLA_p3_ratio: Tox21 HCT-116 p53 Agonism Beta-lactamase Assay, Ratio, Phase 3 (AID 2283596). In short, it runs like this: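 Cells were seeded at 4000/well, rested 5 h at 37C, then dosed with DMSO compound solutions (217-fold dilution) for 16 h. CCF4-AM substrate was loaded for 2 h at room temperature, and the 460/530 nm emission ratio was fitted for gain of signal versus DMSO.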

Turning to `CCCC[P+](CC)(CCCC)CCCC` (tested in a mixture with another compound), the compound was called inactive in assay [1], in assay [2], in assay [3], in assay [4], in assay [5] and in assay [6]. The outcome in assay [7] was inactive.

Consider `CCC[CH2][Sn]([CH2]CCC)([O]C(C)=O)[O]C(C)=O`, for which the compound was called inactive in assay [1], in assay [2], in assay [4], in assay [5], in assay [6] and in assay [7]. For the same compound, the AC50 in assay [3] was 17.7 µM (active).

`O=C(O)CBr`: the result in assay [1], in assay [2], in assay [3], in assay [4], in assay [5] and in assay [6] was inactive. Also, in assay [7], the outcome was inactive.

As to `CN1[C@@H]2CC[C@H]1CC(OC(=O)c1cc(Cl)cc(Cl)c1)C2` (stereo not given in full), the call in assay [1], in assay [2], in assay [3], in assay [4], in assay [5] and in assay [6] was inactive. Moreover, in assay [7], the result was inactive.

For the compound `C[C@]12N[C@H](Cc3ccccc31)c1ccccc12`, the call in assay [1], in assay [2], in assay [3], in assay [8], in assay [6] and in assay [7] was inactive.

For `CCC(=O)O[C@](Cc1ccccc1)(c1ccccc1)[C@H](C)CN(C)C`, the compound was classed as inactive in assay [1], in assay [2], in assay [3], in assay [4], in assay [5] and in assay [7].

Turning to `O=C(N/N=C/c1ccc([N+](=O)[O-])o1)c1cc([N+](=O)[O-])cc([N+](=O)[O-])c1O`, the compound was classed as inactive in assay [1], in assay [2], in assay [3], in assay [5], in assay [6] and in assay [7]. Besides, the AC50 in assay [4] is 23 µM (active).

For `CCOP(=S)(OCC)Oc1cc(C)nc(N(CC)CC)n1`, the compound was classed as inactive in assay [1], in assay [2], in assay [3], in assay [4], in assay [6] and in assay [7].

On to `C[N+](C)(C)C`, for which the compound was classed as inactive in assay [1], in assay [2], in assay [3], in assay [4], in assay [5] and in assay [6].

Take `COC(=O)C(C)N(C(=O)c1ccco1)c1c(C)cccc1C` (stereo not given): the result in assay [1], in assay [2], in assay [3], in assay [4] and in assay [5] was inactive.

For `OC(c1ccccc1)(c1ccccc1)C1CN2CCC1CC2` (stereo not given), the compound was classed as inactive in assay [1], in assay [2], in assay [3], in assay [4], in assay [5] and in assay [6]. In addition, the outcome in assay [7] was inactive.

As to `Cc1nnc2n1-c1ccc(Cl)cc1C(c1ccccc1Cl)=NC2`, the compound was called inactive in assay [1], in assay [2], in assay [3], in assay [4] and in assay [6].

As to `CCN(CC)C(=O)[C@@H]1C=C2c3cccc4[nH]cc(c34)C[C@H]2N(C)C1`, the outcome in assay [1], in assay [2], in assay [3], in assay [4], in assay [5] and in assay [6] was inactive. Moreover, the outcome in assay [7] was inactive.

For `CCC1(CC)C(=O)NC(=O)N(C)C1=O`, the call in assay [1], in assay [2], in assay [3], in assay [4] and in assay [5] was inactive.

For the compound `CC(C)(C)NCC(O)c1cc(Cl)c(N)c(C(F)(F)F)c1` (stereo not given), the result in assay [1], in assay [2], in assay [3], in assay [4], in assay [5] and in assay [6] was inactive. Moreover, in assay [7], the result was inactive.

Source of the values: PubChem BioAssay (EPA / NIEHS).
